# Laboratory results: PubChem BioAssay (NCATS)
# Values without a mark were called inactive. The list shows a part of the results. Inconclusive results are not listed. Calls of active or inactive are those of the source. Unless noted, no rule for the calls is given here.
# Tests used:
# [1] = tested on: HIV-1 nucleocapsid protein NCp7 (binding to TG oligonucleotide); experiment: HIV Nucleocapsid (AID 346); details: HIV-1 NC / fluorescein-TGTGTGTG probe, fluorescence polarization;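 also: potency is read from the fitted curve at half-maximal effect; potency is for inhibitors that block NC binding and lower polarization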
# How it was run: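 NCp7 100 nM + fluorescein TG4xF 10 nM; Hepes pH 7.5/250mM NaCl/1uM ZnCl2/0.004% PEG 20000; 1 hr RT; FP, 45 s exposure; oligo-only wells as negative control.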
# [2] = qHTS Assay for Inhibitors of Fructose-1,6-bisphosphate Aldolase from Giardia Lamblia: Giardia lamblia growth inhibition (AID 2785; active = well fitted curve in the direction sought with a large enough effect; an effect the other way counts as inactive or inconclusive; also: % is scaled to controls: 0 for no effect and ±100 for the full control effect; nearly all actives have a fitted effect of over 70% in size); details: Giardia lamblia trophozoite growth inhibition; series mostly up to 57.5 µM
# How it was run: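 G. lamblia WB trophozoites (100 cells/well) were grown with compound at 37C for 48 h in modified TYI-S-33 medium, pH 7.0. Growth was measured by ATPlite luminescence after 20 min at room temperature.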
# [3] = qHTS Assay for Inhibitors of Fructose-1,6-bisphosphate Aldolase from Giardia Lamblia: Mammalian cellular toxicity (AID 2786; active = well fitted curve in the direction sought with a large enough effect; an effect the other way counts as inactive or inconclusive;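 also: compound exposure lasted 48 h before reading; % is scaled to controls: 0 for no effect and ±100 for the full control effect; nearly all actives have a fitted effect of over 60% in size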); details: mammalian cell viability counter-screen; series mostly up to 57.5 µM
# How it was run: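 CHO cells seeded at 250 cells/well with pin-tool-added compound, incubated 48 h at 37 °C, 5% CO2. Viability read as ATP content by ATPlite luminescence after 20 min.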
# [4] = biological target: Fructose-bisphosphate aldolase (Giardia intestinalis (strain ATCC 50803 / WB clone C6)) (UniProt A8B2U2); experiment: qHTS Assay for Inhibitors of Fructose-1,6-bisphosphate Aldolase from Giardia Lamblia: Primary screen confirmation (AID 2787; active = well fitted curve in the direction sought with a large enough effect; an effect the other way counts as inactive or inconclusive;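 also: aldolase product measured through coupled diaphorase step turning resazurin into fluorescent resorufin; % is scaled to controls: 0 for no effect and ±100 for the full control effect; nearly all actives have a fitted effect of over 45% in size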); details: purified Giardia aldolase enzyme activity; series mostly up to 57.5 µM
# How it was run: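 FBPA (40 nM in enzyme reagent, with 30 uM ZnCl2) was preincubated 10 min at RT with compound up to 57.5 uM final. Substrate plus coupled detection system was then added, and fluorescence (525/598 nm) was read after 20 min at RT.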
# [5] = biological target: Fructose-bisphosphate aldolase A (Oryctolagus cuniculus) (UniProt P00883); experiment: qHTS Assay for Inhibitors of Fructose-1,6-bisphosphate Aldolase from Giardia Lamblia: Rabbit FBPA Selectivity (AID 2794; active = well fitted curve in the direction sought with a large enough effect; an effect the other way counts as inactive or inconclusive; also: % is scaled to controls: 0 for no effect and ±100 for the full control effect; nearly all actives have a fitted effect of over 60% in size); details: Rabbit muscle FBPA enzyme inhibition, selectivity counter-screen; series mostly up to 57.5 µM
# How it was run: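 Selectivity counter-screen using rabbit Class I FBPA in a coupled enzyme system with fluorescent detection (ex 525 nm/em 598 nm). Compounds at up to 57.5 uM final were preincubated 10 min at RT with coupling enzymes, then substrate/detection reagent added for 20 min at RT.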
# [6] = qHTS Assay for Inhibitors of Fructose-1,6-bisphosphate Aldolase from Giardia Lamblia: Coupling assay counterscreen confirmation (AID 2795; active = well fitted curve in the direction sought with a large enough effect; an effect the other way counts as inactive or inconclusive; also: % is scaled to controls: 0 for no effect and ±100 for the full control effect; nearly all actives have a fitted effect of over 55% in size); details: GAPDH coupling enzyme counterscreen, biochemical; series mostly up to 57.5 µM
# How it was run: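 Activity against the detection chain, not aldolase, was measured using glyceraldehyde-3-phosphate with GAPDH-based coupling and AmpLite Red. Final compound levels ran up to 57.5 uM; signal was read by fluorescence after 20 min at RT.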
# Fructose-bisphosphate aldolase (Giardia intestinalis (strain ATCC 50803 / WB clone C6)), sequence (A8B2U2 whole entry, looked up): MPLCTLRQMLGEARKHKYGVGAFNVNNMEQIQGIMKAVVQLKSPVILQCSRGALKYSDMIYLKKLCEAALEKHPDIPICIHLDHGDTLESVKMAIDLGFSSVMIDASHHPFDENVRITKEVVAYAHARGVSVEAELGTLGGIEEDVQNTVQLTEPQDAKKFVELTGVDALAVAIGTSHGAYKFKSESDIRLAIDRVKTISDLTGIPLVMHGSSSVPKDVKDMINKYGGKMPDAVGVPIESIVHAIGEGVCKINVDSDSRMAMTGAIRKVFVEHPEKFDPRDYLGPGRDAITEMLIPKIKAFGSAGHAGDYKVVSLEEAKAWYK
# Fructose-bisphosphate aldolase A (Oryctolagus cuniculus), sequence (P00883 whole entry, looked up): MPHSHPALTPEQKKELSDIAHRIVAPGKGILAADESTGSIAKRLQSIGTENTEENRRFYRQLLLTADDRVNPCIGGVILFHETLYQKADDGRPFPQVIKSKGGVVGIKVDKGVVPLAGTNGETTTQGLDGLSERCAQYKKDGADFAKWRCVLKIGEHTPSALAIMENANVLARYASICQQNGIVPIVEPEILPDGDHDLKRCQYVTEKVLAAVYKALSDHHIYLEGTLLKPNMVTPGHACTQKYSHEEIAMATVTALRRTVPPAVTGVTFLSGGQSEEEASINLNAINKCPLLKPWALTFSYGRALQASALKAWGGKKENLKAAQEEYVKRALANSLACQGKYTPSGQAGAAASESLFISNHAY
smiles,measurement,setting,value
CN(C)c1ncnc2ccc(-c3cccc(C#N)c3)cc12,Potency,[1],> 20 µM
O=C(NC(=S)N1C[C@H]2C[C@H](C1)c1cccc(=O)n1C2)c1ccc(F)cc1,outcome,[2],inactive
same,outcome,[3],inactive
same,outcome,[4],inactive
same,outcome,[5],inactive
same,outcome,[6],inactive
Cn1c(=O)c(CCc2ccccc2)nc2cncnc21,Potency,[1],> 20 µM
Cn1c(=O)c(-c2cccs2)nc2cnc(OCc3ccccc3)nc21,Potency,[1],> 20 µM
CCNc1ncc2nc(C)c(=O)n(Cc3cccs3)c2n1,Potency,[1],> 20 µM
CN1CCN(c2ncc3nc(-c4cn(C)c5ccccc45)c(=O)n(-c4ccccc4)c3n2)CC1,Potency,[1],> 4 µM
COc1ccc(CNCCc2c[nH]c3ccccc23)cc1OC,"activity change, negative = inhibition",[2],0.258% [at 10.4 µM]
same,outcome,[3],inactive
same,outcome,[4],inactive
same,outcome,[5],inactive
same,outcome,[6],inactive
O=C(c1ccncc1)N1CCC2(CC1)CCN(c1ccc(-c3ccccc3)cc1)CC2,Potency,[1],> 20 µM
O=C(c1ccncc1)N1CCC2(CC1)CN(c1ccncc1)C2,Potency,[1],> 20 µM
COc1ncc2nc(-c3ccc(Cl)cc3)c(=O)n(CCC#N)c2n1,Potency,[1],> 20 µM
N#Cc1cccc(NC(=O)N2CCCC3(CCN(C(=O)c4cccc(F)c4)CC3)C2)c1,Potency,[1],> 20 µM
COCC(=O)N1CCC2(CC1)CCN(c1ccccc1)CC2,Potency,[1],> 20 µM
COCCn1c(=O)c(-c2cn(C)c3ccccc23)nc2cnc(Oc3ccccc3)nc21,Potency,[1],> 20 µM
COc1ccc(Oc2ncc3nc(-c4cccs4)c(=O)n(Cc4cccc(OC)c4)c3n2)cc1,Potency,[1],> 20 µM
Cc1cccc(CNc2ncnc3ccc(-c4cccc(C#N)c4)cc23)c1,Potency,[1],> 20 µM
O=S(=O)(c1ccccc1)N1CCC2(CCCN(c3ccccc3)C2)CC1,Potency,[1],> 20 µM
COc1ncc2nc(-c3cc(F)cc(F)c3)c(=O)n(CCc3ccccc3)c2n1,Potency,[1],> 20 µM
CNc1ncncc1-c1ccccc1CN(C)C,Potency,[1],> 20 µM
O=C(c1ccncc1)N1CCC2(CCCN(Cc3ccccc3)C2)CC1,Potency,[1],> 20 µM
CCNc1ncc2nc(-c3cc(F)cc(F)c3)c(=O)n(-c3ccccc3)c2n1,Potency,[1],> 4 µM
COC(=O)N1CCC2(CC1)CN(c1ccccc1)C2,Potency,[1],> 20 µM
CNc1nc(-c2ccc3c(c2)OCO3)nc2ccccc12,Potency,[1],> 20 µM
Cn1cc(-c2nc3cnc(N4CCNCC4)nc3n(CCc3ccccc3)c2=O)c2ccccc21,Potency,[1],> 4 µM
COc1ccc(NC(=O)N2CCC3(CC2)CCN(C(=O)c2csnn2)CC3)cc1,Potency,[1],> 20 µM
CC(C)CN1CC[C@@]2(CCCN(C(=O)c3ccco3)C2)C1,Potency,[1],> 20 µM
CN(C)c1ncc2nc(-c3ccc(F)cc3)c(=O)n(Cc3ccc(F)cc3)c2n1,Potency,[1],> 20 µM
CN1CCN(c2ncc3nc(CCc4ccccc4)c(=O)n(C4CC4)c3n2)CC1,Potency,[1],> 20 µM
CN(C)C(=O)c1ccc(-c2ccc3ncnc(N4CCC(C(=O)O)CC4)c3c2)cc1,Potency,[1],> 20 µM
COc1ccccc1-c1cc(NCc2cccc(C)c2)ncn1,Potency,[1],> 20 µM
Cn1cccc1C(=O)N1CCC2(CC1)CN(C(=O)Nc1cccc(F)c1)C2,Potency,[1],> 20 µM
O=S(=O)(c1ccccc1)N1CCC2(CC1)CN(c1ncccn1)C2,Potency,[1],> 20 µM
Cc1noc(C)c1-c1nc(N2CCOCC2)c2ccccc2n1,Potency,[1],> 20 µM
O=c1cnc2cnc(Nc3ccccc3)nc2n1C[C@H]1CCCO1,Potency,[1],> 20 µM
COCCn1c(=O)c(-c2cccc(F)c2)nc2cncnc21,Potency,[1],> 20 µM
Clc1ccccc1-c1nc(NC2CCNCC2)c2ccccc2n1,Potency,[1],> 20 µM
O=c1c(-c2ccc(Cl)cc2)nc2cnc(Nc3ccccc3)nc2n1C[C@H]1CCCO1,Potency,[1],0.219 µM (active)
Cc1cccc(CNc2cc(-c3cccc(C#N)c3)ncn2)c1,Potency,[1],> 20 µM
Cc1cccc(CNc2cc(-c3ccc(C(=O)N(C)C)cc3)ncn2)c1,Potency,[1],> 20 µM
COC(=O)N1CCC2(CCCN(c3ncccn3)C2)CC1,Potency,[1],> 20 µM
CN(C)C(=O)c1ccc(-c2ccc3ncnc(NC4CCNCC4)c3c2)cc1,Potency,[1],> 20 µM
